# Shown are actives, neighbours in structure and some others; about 10% of the full set was active somewhere.
# MCF10A rereplic = DNA re-replication induction in MCF 10a cells | MCF 10A DNA re-replication, Hoechst nuclear intensity, 48 h | Potency, µM (highest dose often 46.1 µM), usual class: activators | 350,000 tested, 2.9% active | AID 624296; also: nearly all actives have a fitted effect of over 50% in size
# VP16 counter = Gal4-VP16 reporter inhibition counter-screen | Drosophila S2 Gal4-VP16 UAS-luciferase, luminescence, 20 h | Potency, µM (highest dose often 53.6 µM), actives largely listed as inhibitors | 310,000 tested, 3.5% active | AID 2546;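 also: Gal4-VP16 expression switched on by copper sulfate through the metallothionein promoter; nearly all actives have a fitted effect of over 50% in size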
# ELG1 DNA repair = inhibitors of ELG1-dependent DNA repair in HEK293T cells | HEK293T ELG1-luciferase reporter, luminescence, 16 h; DNA damage induced by 5-fluorouridine | Potency, µM (titrated, usually from 46.1 µM), most hits filed as inhibitors | 330,000 tested, 2.3% active | AID 504467; also: nearly all actives have a fitted effect of over 55% in size
#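 Luminescence from the luciferase reporter, measured 30 min after ONE-Glo reagent at room temperature, was the read-out. Beforehand, 2,000 cells per well were exposed for 16 hr at 37 °C to 5-fluorouridine together with compound or vehicle.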
# RORgamma inh = blocks mouse ROR gamma transcriptional activity. Drosophila S2 Gal4-RORgamma UAS-luciferase reporter, 20 h. 310,000 tested, 5.4% active. Potency, µM (highest dose often 53.6 µM), most hits filed as inhibitors. P51450; also: nearly all actives have a fitted effect of over 60% in size
# Target sequence (P51450 whole entry, looked up, the tested form may be a part): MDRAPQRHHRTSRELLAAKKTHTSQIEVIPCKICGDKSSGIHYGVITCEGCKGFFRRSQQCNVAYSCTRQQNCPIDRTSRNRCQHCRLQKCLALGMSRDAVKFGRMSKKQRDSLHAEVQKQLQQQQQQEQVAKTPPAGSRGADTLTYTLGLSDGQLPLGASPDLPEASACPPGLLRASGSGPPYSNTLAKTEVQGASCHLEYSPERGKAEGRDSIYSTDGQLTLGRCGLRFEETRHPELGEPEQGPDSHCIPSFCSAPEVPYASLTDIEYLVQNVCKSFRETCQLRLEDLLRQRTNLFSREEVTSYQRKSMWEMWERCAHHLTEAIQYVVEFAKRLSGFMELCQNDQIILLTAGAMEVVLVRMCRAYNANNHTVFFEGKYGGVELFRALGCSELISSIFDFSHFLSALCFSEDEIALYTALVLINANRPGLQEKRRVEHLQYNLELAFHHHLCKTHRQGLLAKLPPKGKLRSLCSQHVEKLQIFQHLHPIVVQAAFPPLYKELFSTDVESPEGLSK
#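 Drosophila Schneider cells stably carrying a metallothionein-driven Gal4 DBD–ROR gamma fusion and a UAS-Photinus luciferase reporter were exposed to compound for 1 hr, then induced with copper sulfate (700 uM final) for 20 hr at ambient temperature before luminescence reading.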
# SW480 rerep = DNA re-replication induction in SW480 cells; 340,000 tested, 1.8% active; Potency, µM (series often up to 46.1 µM), hits mostly activators; SW480 DNA re-replication, Hoechst DNA content imaging, 48 h; also: nearly all actives have a fitted effect of over 55% in size
#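 SW480 cells exposed to compounds for 48 hr at 37 C, 5% CO2, then Hoechst-stained 40 min. Nuclear DNA content imaged by fluorescence scanning (405 nm excitation, 500-530 nm emission); re-replication scored as increased high-intensity nuclei.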
# ELG1 FLuc counter = luciferase inhibition in cell-free luciferin readout for ELG1 hits; cell-free firefly luciferase luminescence counter-screen, ViewLux; 350 tested, 3% active; shares compounds with ELG1 DNA repair; Potency, µM (top dose mostly 46.1 µM), actives largely listed as inhibitors
# ELG1-Luc inh = confirmation of human ELG1-dependent DNA repair inhibitors | shares compounds with ELG1 DNA repair | 670 tested, 68% active | HEK293T ELG1-luciferase levels, luminescence; cells co-treated with 5-fluorouridine | Potency, µM (series often up to 46.1 µM), actives largely listed as inhibitors; also: nearly all actives have a fitted effect of over 55% in size
# ELG1 MMS Luc = confirmation of human ELG1 repair inhibitors, MMS stimulated; shares compounds with ELG1 DNA repair; HEK293T luciferase-tagged ELG1 level, MMS stimulated; 670 tested, 53% active; Potency, µM (doses to about 46.1 µM), actives largely listed as inhibitors; also: nearly all actives have a fitted effect of over 60% in size
# ELG1 5-FU = confirmation of ELG1 repair inhibitors: viability with 5FU; shares compounds with ELG1 DNA repair; cell viability with 5-FU, ELG1-dependent repair; Potency, µM (highest dose often 46.1 µM), actives largely listed as cytotoxic; 670 tested, under 10 active; AID 624250;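 also: ELG1-luc HEK293T cells cotreated with 5-fluorouridine at 10 µM final; viability measured 16 h after compound addition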
# ELG1 MMS viab = confirmation of ELG1 repair inhibitors: viability with MMS; shares compounds with ELG1 DNA repair; Cell viability with MMS, ELG1-dependent DNA repair; Potency, µM (series often up to 46.1 µM), actives largely listed as cytotoxic; 670 tested, 33% active;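 also: ELG1-luc HEK293T cells co-treated with 10 µM MMS; viability read 16 h after compound addition; nearly all actives have a fitted effect of over 60% in size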
# ELG1 unstim viab = counter-screen for ELG1 repair inhibitors: unstimulated cell viability; Potency, µM (titrated, usually from 45.9 µM), usual class: cytotoxic; shares compounds with ELG1 DNA repair; AID 624252; 900 tested, 8% active; cell viability counter-screen, unstimulated, luminescence;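 also: compound exposure lasted 16 hours before reading; nearly all actives have a fitted effect of over 55% in size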
# FLuc biochem = inhibits purified firefly luciferase, counter-screen for ELG1 hits; shares compounds with ELG1 DNA repair; purified firefly luciferase, luminescence counter-screen; Potency, µM (series often up to 57.5 µM), most hits filed as inhibitors; 350 tested, 10% active
# A number is an active result; – = inactive; ? = inconclusive; · = no result given; ! = not active in a repeat; [ ] = another dose, or the depositor's remark. Calls follow the shape of the dose curve; as a rule, active = well fitted curve in the direction sought with a large enough effect; inconclusive = small, poorly fitted or top-dose-only effect, or another doubt; inactive = no such curve, though single readings can be large; an effect the other way counts as inactive or inconclusive.
SMILES,MCF10A rereplic,VP16 counter,ELG1 DNA repair,RORgamma inh,SW480 rerep,ELG1-Luc inh,ELG1 MMS Luc,ELG1 5-FU,ELG1 MMS viab,ELG1 unstim viab,others
COc1ccc(OC)c(CN2CCN(CC(=O)Nc3ccccc3C(=O)NC3CC3)CC2)c1,–,·,?,·,–,7.05µM,?,?,?,?,
O=C(Cn1cnc2ccccc21)Nc1ccc(SC(F)F)cc1,–,7.9µM,2.1µM,4µM,–,–,1.6µM,–,1.8µM,?,
COc1ccc(OC)c(NC(=S)N2CCN(C(=O)C3CCCO3)CC2)c1 (configuration not stated),–,–,–,–,–,·,·,·,·,·,
COc1ccc(NC(=O)CN2CCN(C3c4ccccc4-c4ccccc43)CC2)c(OC)c1,8.2µM,?,3.66µM,?,–,3.97µM,8.88µM,?,?,–,
CCCCCCC[C@@H](C/C=C/CCC(=O)N(C)C/C(=C/Cl)C/C(=C\C(=O)N1CC(OC)=CC1=O)OC)OC,?,·,?,·,?,·,·,·,·,?,
C=CCNC(=S)/C(=C(/[O-])c1ccccc1Br)[n+]1ccccc1,–,–,–,–,–,·,·,·,·,·,
CCN(CC)CCNC(=O)c1ccc(NC(=O)Cc2ccccc2F)cc1,?,–,–,–,–,·,·,·,·,·,
CCOc1ccc(C(=O)NCc2ccncc2)cc1,–,–,–,–,–,·,·,·,·,·,
O=C(CSc1ncnc2sc3c(c12)CCCC3)c1ccco1,?,–,?,?,–,·,·,·,·,·,
CN(C)S(=O)(=O)Oc1cccc(C(=O)Nc2ccc(Cl)cc2)c1,?,–,?,?,–,·,·,·,·,·,
O=c1c2ccccc2oc2c1ccc1ccccc12,–,·,?,·,–,·,·,·,·,–,
Cc1ccccc1C(=O)c1cccn1CC(=O)NC(C)c1ccc2c(c1)OCCO2 (configuration not stated),–,–,?,–,?,·,·,·,·,·,
Cc1ccc(NC(=O)COc2ccc(/C(N)=N/O)cc2)cc1C,–,–,–,–,–,·,·,·,·,·,
O=C(Nc1ccccc1-c1nc2ccccc2[nH]1)c1ccc(N2C(=O)CCC2=O)cc1,?,–,1.8µM,–,–,0.71µM,?,?,–,–,
O=C(OCC(=O)N1CCCc2ccccc21)c1ccccc1NCCO,–,·,–,·,–,·,·,·,·,·,
COc1ccc(N2CCN(C(=O)COC(=O)[C@@H](NC(=O)OCc3ccccc3)C(C)C)CC2)cc1,–,·,·,·,–,·,·,·,·,·,
CC(C)c1cccc(-c2ccc3c(c2)S(=O)(=O)c2cccc(C(=O)NCc4ccco4)c2C3=O)c1,?,·,–,·,–,·,·,·,·,·,
Cc1ccc(/C=N/NC(=O)Nc2ccccc2)o1,–,?,?,–,–,·,·,·,·,·,
CC(O)[C@H]1CC[C@H]2[C@@H]3CC[C@H]4C[C@@H](O)CC[C@]4(C)[C@H]3/C(=N/O)C[C@]12C (some centres not stated),–,·,–,·,–,·,·,·,·,·,
COc1ccccc1/C=C/c1nc2ccccc2s1,·,·,·,·,·,·,·,·,·,–,
Cc1ccc(CNC(=O)c2ccc([N+](=O)[O-])o2)cc1,?,?,?,–,?,·,·,·,·,·,
CC1=C(C(=O)OC(C)C)[C@@H](c2ccc(C)o2)NC(=O)N1,?,–,–,–,–,·,·,·,·,·,
CCOc1cc(S(=O)(=O)NCc2ccncc2)ccc1Cl,–,1.1µM,?,2µM,–,?,0.56µM,–,0.71µM,–,ELG1 FLuc counter=–;FLuc biochem=–
COc1ccc(-c2cc3cc(F)ccc3cn2)cc1,–,·,?,·,–,·,·,·,·,–,
Clc1ccccc1Nc1nc2ccccc2o1,–,·,?,·,–,·,·,·,·,·,
SMILES,MCF10A rereplic,VP16 counter,ELG1 DNA repair,RORgamma inh,SW480 rerep,ELG1-Luc inh,ELG1 MMS Luc,ELG1 5-FU,ELG1 MMS viab,ELG1 unstim viab,others
COc1ccc(-c2cc(C)no2)cc1S(=O)(=O)N1CCN(c2cccc(C)c2)C(C)C1 (configuration not stated),?,–,3.3µM,–,–,13µM,3.1µM,–,4µM,?,
COc1cccc(-c2nnc(-c3ccc4ccccc4c3)o2)c1,?,·,·,·,–,·,·,·,·,·,
O=C(COC(=O)c1cc(S(=O)(=O)N2CCOCC2)ccc1F)NCc1ccc2c(c1)OCO2,–,·,–,·,–,·,·,·,·,·,
Cc1nn(C)c(C)c1/C=C/C(=O)c1ccc(Cl)cc1Cl,–,?,4.1µM,–,–,–,1.6µM,–,2.2µM,?,
Cc1ccc(N(C)C(=O)c2cc(S(=O)(=O)N3CCCCC3)c[nH]2)cc1,–,–,3.7µM,–,–,?,–,–,–,–,
COc1ccc(CCNC(=S)NC(=O)c2cc(OC)c(OC)c(OC)c2)cc1OC,?,–,1.8µM,–,–,2.5µM,–,?,–,?,
COc1cccc(CN(C)Cc2cc(=O)oc3c(C)c(C)ccc23)c1,–,?,?,–,–,·,·,·,·,·,
O=C(COc1ccc(C(=O)NCC2CCCO2)cc1)Nc1cccc(C(F)(F)F)c1 (configuration not stated),–,·,3.3µM,·,–,?,?,–,?,–,
Fc1ccc2cc(CCO[C@H]3CCCCO3)ncc2c1,?,·,?,·,–,·,·,·,·,?,
COc1ccc(NC(=O)c2cc(-c3cc(OC)c(OC)c(OC)c3)nc3ccccc23)cc1OC,–,–,1.8µM,–,–,1.1µM,20µM,?,?,–,
COC(=O)C1C(=O)C=C(N2CCOCC2)CC1(C)C (configuration not stated),–,–,4.1µM,–,–,–,–,–,–,–,
CC(=O)Nc1cccc(-c2cnc(N)c(C(=O)c3cccnc3)n2)c1,?,·,0.46µM,·,–,0.79µM,2.8µM,–,?,?,ELG1 FLuc counter=?;FLuc biochem=–
